The list is not random: actives were taken first. Their share in the collection is about 2.2%.
CHO-K1 Ca antag = nonselective inhibitor or artifact in parental CHO-K1 cells. AID 602250. actives 0.6% (n = 360,000). inhibition, % at 3 µM. ATP-induced calcium, Fluo-8 fluorescence;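 active means inhibition above a per-plate cutoff, the plate's mean sample inhibition plus 3 SD, cut at about 24% in these data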;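 further: 0% = DMSO plus EC80 ATP and 100% = DMSO alone without ATP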
TMEM16A act = mouse TMEM16A channel activation, primary screen; HEK293 TMEM16A/YFP-H148Q/I152L, iodide quench fluorescence; stronger effect = lower value; actives 0.3% (n = 340,000); B-score at 10 µM;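 active means fluorescence-ratio B-score plate-corrected deviation score at least 3 library SD below zero, with starting fluorescence score within 5 deviations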;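 further: channel opened by trigger with iodide after compound preincubation; score built on the fluorescence ratio of max minus min over baseline; more negative score means more quench and so TMEM16A activation or potentiation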
M1 PAM parental = nonselective activator or artifact in parental CHO-K1 calcium assay | ATP EC20, Fluo-8 calcium fluorescence; 0% at ATP EC20, 100% at ATP max | activation, % at 3 µM | actives 0.02% (n = 360,000);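 active means activation above the run cutoff, the mean activation of all test compounds plus 3 SD, cut at about 40% in these data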;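 further: peak over basal fluorescence ratio in a 140 s read after ATP addition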
CHO-K1 Ca ag = nonselective activator or artifact in parental CHO-K1 cells | Fluo-8 calcium fluorescence; scaled to maximal ATP response, vehicle zero | activation, % at 3 µM | actives 0.48% (n = 360,000); in the data active means activation above about 15%;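 further: untransfected CHO-K1 host cells lacking M1 receptor as counterscreen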
NTR1 agonist = activates human neurotensin receptor 1 | actives 0.17% (n = 330,000) | NTR1-U2OS beta-arrestin-GFP spot imaging, agonist mode | AID 493036 | activation, % at 20 µM;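 active means activation at or above 40% of the spot to cytoplasm intensity ratio, with at least 20 cells analyzed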;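 further: 0% = DMSO without peptide and 100% = 100 nM NTR1 peptide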
TMEM16A inh = mouse TMEM16A channel inhibition, primary screen; AID 588511; HEK293 TMEM16A/YFP iodide influx fluorescence, ionomycin; normalized B-score (activity score, 25-100; higher = stronger inhibition) at 10 µM; actives 1.2% (n = 310,000);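 active means ratio plate-corrected score three or more library SD toward inhibition, starting fluorescence score within five deviations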;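 further: score derived from kinetic fluorescence span divided by baseline fluorescence per well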
* marks the source's active call; other numbers are inactive results; i = inactive; nt = no result shown.

SMILES	CHO-K1 Ca antag	TMEM16A act	M1 PAM parental	CHO-K1 Ca ag	NTR1 agonist	TMEM16A inh
CC(NCC(=O)Nc1cc(S(=O)(=O)N2CCCCCC2)ccc1Cl)c1ccccc1 (stereo unspecified)	-12	i	13	5	2	100*
CCC1CC(C(=O)O)CC(=O)N1 (stereo unspecified)	12	nt	6	0	nt	nt
CCCNC(=O)c1cc(C2CCCCN2C(=O)c2cc(OC)c(C)c(OC)c2)on1 (stereo unspecified)	25*	nt	-10	3	nt	nt
COc1ccc(C/C(O)=C(\C#N)c2nc3ccccc3s2)cc1	-21	i	1	11	2	100*
COC(=O)C1=C(N)Oc2cc(C)n(Cc3cccnc3)c(=O)c2C1c1ccc(OC)c(OC)c1OC (stereo unspecified)	-15	i	2	0	0	i
COc1ccc([N+](=O)[O-])cc1NC(=O)C(C)NNC(=O)c1cccc([N+](=O)[O-])c1 (stereo unspecified)	-15	i	-14	1	-1	nt
O=C(COc1ccc(Cl)cc1)Nc1nc(-c2cccs2)cs1	9	i	10	1	19	100*
COCCCNC(=O)CCNS(=O)(=O)c1ccc(C)cc1	-14	i	1	0	0	25*
CC(=Nc1ccc(O)cc1)c1sc2ccccc2c1O	1	i	3	2	2	i
O=c1cc(CN2CCc3ccccc32)nc2sccn12	-6	i	14	0	-1	i
Oc1ccc(Br)cc1-c1cc(-c2ccccc2Cl)[nH]n1	1	i	-6	0	9	i
C/C(=N\N1CCN(c2ccc(Cl)cc2)CC1)c1cccc([N+](=O)[O-])c1	-9	i	18	1	3	25*
CSc1nc2cc(Oc3cccc(Cl)c3Cl)c(Cl)cc2[nH]1	8	i	6	0	2	100*
CCOc1ccc(NC(=O)c2ccccc2NS(=O)(=O)c2ccc(F)cc2)c([N+](=O)[O-])c1	-4	i	6	10	5	25*
O=C(NC1CCCCC1)C(=S)NCCc1ccccc1	-5	i	9	21*	1	i
O=Cc1c[nH]c2ccc(NC(=O)OCc3ccccc3)cc12	29*	i	-28	-1	nt	nt
COc1cc(NC(=O)c2cc(Cl)ccc2Cl)ccc1-c1cc2ccccc2oc1=O	-25	i	12	0	2	i
CCCCNc1nc2c(c(=O)[nH]c(=O)n2C)n1CCCc1ccccc1	0	nt	3	0	nt	nt
C[C@@H]1CN([C@H](C)CO)C(=O)CCCn2nncc2CO[C@@H]1CN(C)S(=O)(=O)c1ccc(C#N)cc1	12	nt	-1	2	nt	nt
C/C=C(\C)C(=O)OC1CC(C)(C)C[C@H]2C3=CC[C@@H]4[C@@]5(C)CCC(O[C@@H]6O[C@@H](C(=O)O)[C@@H](O)C(O[C@@H]7OC[C@H](O)[C@@H](O)[C@@H]7O[C@@H]7OC(CO)C(O)[C@@H](O)[C@@H]7O)C6O[C@@H]6OC(CO)C(O)C(O)C6O)[C@@](C)(CO)[C@@H]5CC[C@]4(C)[C@]3(C)CC(O)[C@@]12CO (stereo partly specified)	-13	-32*	0	0	0	nt
CC1(O)c2ccccc2C(=O)N1Cc1ccccc1 (stereo unspecified)	27*	i	-6	-1	-1	i
COc1ccc(-c2csc(/C(C#N)=C\c3ccc(O)c([N+](=O)[O-])c3)n2)cc1OC	-16	i	20	2	13	100*
CC(=O)N1CCN(CC(=O)Nc2cccc(S(=O)(=O)N3CCCCCC3)c2)CC1	27*	i	-14	0	0	i
CCCCN(C(=O)c1cnccn1)c1c(N)n(CCC)c(=O)[nH]c1=O	-9	i	7	0	-1	nt
Cc1cc(Nc2ccccc2F)n2nc(C)nc2n1	-1	i	-3	0	-5	i
SMILES	CHO-K1 Ca antag	TMEM16A act	M1 PAM parental	CHO-K1 Ca ag	NTR1 agonist	TMEM16A inh
COC(=O)[C@@]1(Sc2ccc(C)cc2)CC(=O)N(C(=O)CCc2ccccc2)[C@@H]1c1ccccc1	-19	nt	15	2	nt	nt
CCOC(=O)C1CCCN(S(=O)(=O)c2ccc(C)cc2)C1 (stereo unspecified)	8	i	2	0	0	i
Cc1ccccc1NC(=S)NNc1ncc(C(F)(F)F)cc1Cl	-8	i	16	3	0	i
O=C(Nc1nnc([C@H]2C[C@H](O)[C@@H](CO)O2)s1)c1ccc(Oc2ccccc2)cc1	-3	nt	-4	0	nt	nt
CN(C)S(=O)(=O)N1CCCC(C(=O)c2ccc(-c3ccccc3)c(F)c2)C1 (stereo unspecified)	3	i	-2	6	12	100*
CC(C)C[C@H]1CNC(=O)C(=O)N1C[C@@H]1CCCN1C[C@H](Cc1ccccc1)N1C[C@H](Cc2ccccc2)N(CC2CCCCC2)C(=O)C1=O	4	nt	10	0	nt	nt
COc1ccccc1C(=O)NC(=O)COC(=O)c1cccc(C)c1O	14	i	-11	15*	4	i
O=S(=O)(Cc1cc(Cl)nc(-c2ccncc2)n1)c1ccccc1	-1	-4.7*	3	0	9	i
O=S(=O)(NCc1c(Cl)cccc1Oc1ccccc1)c1ccccc1	-1	i	20	6	5	i
CCN(CC)S(=O)(=O)c1ccc(C(=O)OCn2nnc3ccccc3c2=O)cc1	8	i	2	11	1	25*
Cc1ccc(-c2nc3c4ccccc4ccn3c2Cc2ccccc2C(F)(F)F)cc1	-26	nt	21	1	nt	nt
O=C(NNC(=O)c1ccc(-n2cncn2)c([N+](=O)[O-])c1)c1cccc(Cl)c1	48*	i	-16	1	0	i
O=C(O)c1cccc(-c2ccc(/C=N/Nc3ccc([N+](=O)[O-])cc3)o2)c1	20	i	-7	18*	2	i
CCOC(=O)c1cnc2ccc(OCC)cc2c1NCc1ccccc1OC	-2	i	9	0	15	100*
CN(NC(=O)C(=O)NCc1ccco1)C(=O)Nc1ccc(Cl)cc1	27*	nt	-5	10	nt	nt
CC(c1ccccc1)N1C(=O)c2ccc(C(=O)Nc3ccccc3C(=O)O)cc2C1=O (stereo unspecified)	5	i	-13	0	0	i
Cc1cc(S(=O)(=O)Nc2ccc3c(c2)n(C)c(=O)n3C)ccc1F	-2	i	9	2	0	100*
CC12CCC(C)(c3nc4ccccc4nc31)C2(C)C	7	i	2	0	0	i
Nc1nc2ccccc2cc1C(=O)NCCCCc1ccccc1	15	nt	-5	14	nt	nt
Cc1ccc(C(=O)Nc2ccc(Br)c(C(F)(F)F)c2)cc1	15	i	-6	1	8	100*
COc1ccc(S(=O)(=O)Nc2ccc3c(c2)OCO3)cc1OC	-10	i	19	1	-2	i
COC(=O)[C@]12CCCCC=C1N(CCC1=CCCCC1)C(=O)[C@H](CC(=O)NCc1ccccc1)C2	-15	nt	1	5	nt	nt
O=C1NC[C@H](CCCCN2C[C@H](Cc3ccc(O)cc3)N(CCc3ccccc3)C(=O)C2=O)N(CCc2ccc(O)cc2)C1=O	3	nt	-10	0	nt	nt
COc1ccc(OC)c(NC(=O)Nc2ccc3[nH]ccc3c2)c1	59*	i	-8	-1	2	i

From PubChem
